Experimental findings from PubChem BioAssay are described below.

A short description of assay [1]: antimalarial activity against Dd2 strain (AID 2302;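 active means growth inhibition above 50% at the single 2 µM test dose, taken to imply half-maximal potency below 2 µM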;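 further: 0% = DMSO untreated growth and 100% = chloroquine plus artemisinin killed control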). The note with it: P. falciparum Dd2 in RBCs, LDH growth readout, 72 h; at 2 µM; hits give high values.
Assay [2] can be described thus: HepG2 cytotoxicity, primary screen, cytotoxicity control for P. falciparum antimalarial project, cell-based, ATP luminescence (AID 2303;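 active means inhibition above 50%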;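 further: 0% = DMSO wells and 100% = digitonin-killed cells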). The note with it: HepG2 viability, 24-48 h, at 10 µM, hits give high values.
For assay [3], the target named is L-lactate dehydrogenase (Plasmodium falciparum (isolate CDC / Honduras)) (UniProt Q27743). Nature of the assay: PfLDH activity inhibition – cell lysate, 3D7 strain, counter-screen for P. falciparum growth inhibition project (AID 2304).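 Further: 0% = vehicle and 100% = reference inhibitor.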 The note with it: P. falciparum 3D7 crude extract, LDH APAD/NBT absorbance; at 2 µM; hits give high values.
Sequence of L-lactate dehydrogenase (Plasmodium falciparum (isolate CDC / Honduras)) (Q27743 whole entry, looked up): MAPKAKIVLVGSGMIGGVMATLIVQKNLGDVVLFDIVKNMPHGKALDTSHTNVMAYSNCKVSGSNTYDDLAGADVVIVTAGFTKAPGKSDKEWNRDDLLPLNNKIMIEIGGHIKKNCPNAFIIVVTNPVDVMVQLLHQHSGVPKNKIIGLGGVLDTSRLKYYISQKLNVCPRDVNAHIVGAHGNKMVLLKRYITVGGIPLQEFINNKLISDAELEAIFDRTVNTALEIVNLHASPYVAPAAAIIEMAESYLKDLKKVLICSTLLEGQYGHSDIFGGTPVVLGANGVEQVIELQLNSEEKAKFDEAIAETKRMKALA
Assay [4] is described as follows: inhibition of 3D7 malaria parasite growth – strain 3D7 (AID 2306).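 Further: 0% = DMSO wells and 100% = chloroquine plus artemisinin control wells.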 To be noted: P. falciparum 3D7 erythrocytic growth, LDH absorbance, 72 h; at 2 µM; hits give high values.
Assay [5] has as its target Calcium-dependent protein kinase 1 (Plasmodium falciparum (isolate 3D7)) (UniProt P62344). The assay can be described thus: PfCDPK1 kinase inhibitors, biochemical, TCAMS library (AID 1159585; cut-off not given, nearly all actives have IC50 up to about 0.98 µM;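 further: inhibitors leave more ATP so luminescence rises with inhibition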). To be noted: recombinant PfCDPK1, Kinase-Glo ATP depletion luminescence.
Assay [6] concerns the target Plasmodium falciparum protein kinase 6 (PK6, PF3D7_1337100) (UniProt Q8IDW1). The assay can be described thus: PfPK6 kinase inhibitors, biochemical, TCAMS library (AID 1159586). To be noted: recombinant PfPK6, Kinase-Glo ATP depletion luminescence.
The target of assay [7] is Protein kinase 7 (PK7), Plasmodium falciparum 3D7 (PF3D7_0213400) (UniProt Q7YTF7). The assay can be described thus: inhibition of Plasmodium PK7 catalytic activity – biochemical, TCAMS antimalarial set, Kinase-Glo luminescence (AID 1159587). The note with it: recombinant PfPK7, Kinase-Glo ATP depletion luminescence.
Sequence of Protein kinase 7 (PK7), Plasmodium falciparum 3D7 (PF3D7_0213400) (Q7YTF7 1-343): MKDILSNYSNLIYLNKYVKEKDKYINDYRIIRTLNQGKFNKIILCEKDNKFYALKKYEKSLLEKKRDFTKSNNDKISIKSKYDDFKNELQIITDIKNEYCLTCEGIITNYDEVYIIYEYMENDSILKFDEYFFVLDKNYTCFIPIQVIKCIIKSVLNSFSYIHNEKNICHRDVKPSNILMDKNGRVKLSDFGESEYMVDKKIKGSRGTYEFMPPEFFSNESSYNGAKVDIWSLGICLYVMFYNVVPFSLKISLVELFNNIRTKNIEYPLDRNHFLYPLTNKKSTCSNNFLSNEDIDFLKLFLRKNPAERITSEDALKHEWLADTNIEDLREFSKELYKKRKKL
Assay [8] addresses Calcium-dependent protein kinase 4 (Plasmodium falciparum (isolate 3D7)) (UniProt Q8IBS5). The assay can be described thus: PfCDPK4 kinase inhibitors, biochemical, TCAMS library (AID 1159588; cut-off not given, nearly all actives have IC50 up to about 0.91 µM). The note with it: recombinant PfCDPK4, Kinase-Glo ATP depletion luminescence.

A number with no mark means an inactive call. For some of these results: Measured potencies and affinities stand elsewhere. Activity calls are given as the source filed them. Unless noted, how the calls were made is not given here.

Sequence of Plasmodium falciparum protein kinase 6 (PK6, PF3D7_1337100) (Q8IDW1 1-305): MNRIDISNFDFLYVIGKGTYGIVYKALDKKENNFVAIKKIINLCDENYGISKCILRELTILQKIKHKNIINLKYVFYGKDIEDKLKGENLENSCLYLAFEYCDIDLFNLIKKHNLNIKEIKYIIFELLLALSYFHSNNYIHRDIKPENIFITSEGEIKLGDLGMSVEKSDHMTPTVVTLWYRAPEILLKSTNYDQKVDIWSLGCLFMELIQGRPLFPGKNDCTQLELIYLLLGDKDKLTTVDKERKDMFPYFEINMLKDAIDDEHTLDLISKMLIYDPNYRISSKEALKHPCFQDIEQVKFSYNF
Sequence of Calcium-dependent protein kinase 1 (Plasmodium falciparum (isolate 3D7)) (P62344 whole entry, looked up): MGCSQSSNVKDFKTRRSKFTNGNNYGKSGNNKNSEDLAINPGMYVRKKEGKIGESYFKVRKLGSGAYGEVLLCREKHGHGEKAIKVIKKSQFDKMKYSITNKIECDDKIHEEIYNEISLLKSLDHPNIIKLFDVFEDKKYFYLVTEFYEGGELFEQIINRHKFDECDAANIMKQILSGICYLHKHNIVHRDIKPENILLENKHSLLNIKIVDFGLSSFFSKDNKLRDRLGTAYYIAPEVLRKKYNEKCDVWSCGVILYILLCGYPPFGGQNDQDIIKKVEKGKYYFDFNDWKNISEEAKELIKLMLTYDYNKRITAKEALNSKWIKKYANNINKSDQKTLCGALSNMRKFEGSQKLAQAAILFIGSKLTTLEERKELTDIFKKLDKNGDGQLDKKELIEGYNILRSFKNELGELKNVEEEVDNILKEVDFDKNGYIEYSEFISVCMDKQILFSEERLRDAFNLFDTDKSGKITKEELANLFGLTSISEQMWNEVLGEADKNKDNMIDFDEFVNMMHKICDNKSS
Sequence of Calcium-dependent protein kinase 4 (Plasmodium falciparum (isolate 3D7)) (Q8IBS5 whole entry, looked up): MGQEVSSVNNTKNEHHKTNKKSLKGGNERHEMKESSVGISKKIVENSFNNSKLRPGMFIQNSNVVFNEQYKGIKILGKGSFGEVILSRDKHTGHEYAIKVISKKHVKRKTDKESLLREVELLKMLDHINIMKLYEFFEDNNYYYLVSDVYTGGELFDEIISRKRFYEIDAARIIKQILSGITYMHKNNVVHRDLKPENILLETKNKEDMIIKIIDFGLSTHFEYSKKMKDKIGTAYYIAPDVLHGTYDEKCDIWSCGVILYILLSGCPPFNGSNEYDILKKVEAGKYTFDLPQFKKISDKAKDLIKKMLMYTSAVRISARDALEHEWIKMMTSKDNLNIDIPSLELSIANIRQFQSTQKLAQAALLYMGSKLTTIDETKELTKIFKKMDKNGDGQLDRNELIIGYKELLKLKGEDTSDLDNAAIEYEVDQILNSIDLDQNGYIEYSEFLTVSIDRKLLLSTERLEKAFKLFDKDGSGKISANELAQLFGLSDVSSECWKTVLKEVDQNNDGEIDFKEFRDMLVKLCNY

In the case of `CC(=O)Nc1cccc(C(=O)Nc2ccc(-c3cccc(-c4nc5ccc(C(F)(F)F)cc5[nH]4)c3)cc2)c1`, the growth inhibition in assay [1] is 85% (active); in assay [4], 101% (active). In addition, the inhibition in assay [2] was 81% (active); in assay [3] it was 2%. The outcome in assay [5], in assay [6], in assay [7] and in assay [8] was inactive.
For the molecule `C=C[C@H]1CN(CCCCCCC)CC[C@H]1CC(O)Cc1ccnc2cc(O)c(OC)cc12` (stereo not given in full), the growth inhibition in assay [1] is 59% (active); in assay [4] it was 95% (active). Moreover, the inhibition in assay [2] is 7%; in assay [3], 1%. The result in assay [5], in assay [6], in assay [7] and in assay [8] was inactive.
With `COc1ccc(Nc2nccc(NCCNC(=O)c3cc4ccccc4s3)n2)cc1`, the growth inhibition was 7% in assay [1] and 98% (active) in assay [4]. In addition, the inhibition is 6% in assay [2] and -1% in assay [3]. Also, the outcome in assay [5], in assay [6], in assay [7] and in assay [8] was inactive.
In the case of `O=S(=O)(c1cccc(C(F)(F)F)c1)N1CCC(CO)(Cc2cccc(C(F)(F)F)c2)CC1`, the growth inhibition is 79% (active) in assay [1] and 100% (active) in assay [4]. The figures for the inhibition in assay [2] and in assay [3] were 3% and 0%, respectively. In addition, the outcome in assay [5], in assay [6], in assay [7] and in assay [8] was inactive.
Take `CC(C)CCn1c(Sc2ccc(C#N)c([N+](=O)[O-])c2)nnc1-c1cccc(Cl)c1`: the growth inhibition in assay [1] is 82% (active); in assay [4], 96% (active). Besides, the inhibition is 33% in assay [2] and 0% in assay [3]. Also, the result in assay [5], in assay [6], in assay [7] and in assay [8] was inactive.
Turning to `CC(C)(C)c1ccc(NC(=O)c2cccc(CN3CCN(Cc4cccc(O)c4)CC3)c2)cc1`, the growth inhibition in assay [1] is 3%; in assay [4], 92% (active). The inhibition in assay [2] was 28%; in assay [3], -2%. Besides, the outcome in assay [5], in assay [6], in assay [7] and in assay [8] was inactive.
Turning to `COc1cccc(C=Cc2nc(=O)c3ccccc3o2)c1OC`, the growth inhibition in assay [1] and in assay [4] was 97% (active) each time. The inhibition was -19% in assay [2] and 7% in assay [3]. For the same molecule, the result in assay [5], in assay [6], in assay [7] and in assay [8] was inactive.
On to `COc1cc2nc(N3CCC(CNC(=O)c4ccc(-c5cccc(C#N)c5)cc4)CC3)nc(N)c2cc1OC`, for which the growth inhibition in assay [1] and in assay [4] was 100% (active) throughout. For the same molecule, the figures for the inhibition in assay [2] and in assay [3] were 18% and 6%, respectively. In addition, the outcome in assay [5], in assay [6], in assay [7] and in assay [8] was inactive.
On to `O=S(=O)(c1ccccc1C(F)(F)F)C1C[C@H]2CC[C@@H](C1)N2S(=O)(=O)c1ccc(Cl)c(C(F)(F)F)c1` (stereo not given in full), for which the growth inhibition in assay [1] is 99% (active); in assay [4], 97% (active). The inhibition was 4% in assay [2] and -3% in assay [3]. Further, the result in assay [5], in assay [6], in assay [7] and in assay [8] was inactive.
`N#Cc1cccc(-c2cnc(N)c(-c3nc4ccc(S(N)(=O)=O)cc4[nH]3)c2)c1`: the growth inhibition in assay [1] is 99% (active); in assay [4], 100% (active). For the same molecule, the inhibition is 16% in assay [2] and -5% in assay [3]. Also, the result in assay [5], in assay [6], in assay [7] and in assay [8] was inactive.
`COc1ccc2nccc(N3CCN(CCNCc4ccc5c(n4)NC(=O)CO5)CC3)c2n1`: the values for the growth inhibition in assay [1] and in assay [4] were 12% and 98% (active), respectively. The inhibition in assay [2] was 10%; in assay [3] it was 1%. The result in assay [5], in assay [6], in assay [7] and in assay [8] was inactive.
On to `O=C(Nc1cccc(CN2CCCN(Cc3cccc(Cl)c3)CC2)c1)c1ccc(Cl)c(Cl)c1`, for which the growth inhibition in assay [1] was 17%; in assay [4] it was 89% (active). The inhibition is 18% in assay [2] and -1% in assay [3]. For the same molecule, the outcome in assay [5], in assay [6], in assay [7] and in assay [8] was inactive.
For the molecule `C[C@H]1CN(Cc2cccc(-c3cc(CNC(=O)c4cccc(CN5CCN(CCOc6ccccc6)CC5)c4)ccc3F)c2)CCN1`, the growth inhibition was 88% (active) in assay [1] and 91% (active) in assay [4]. In addition, the inhibition in assay [2] is 59% (active); in assay [3], 4%. Besides, the outcome in assay [5], in assay [6], in assay [7] and in assay [8] was inactive.
For `O=c1cc(NCCNCc2cccc(-c3ccccc3)c2)[nH]c2ccccc12`, the growth inhibition in assay [1] was 68% (active); in assay [4] it was 93% (active). Moreover, the inhibition in assay [2] was -2%; in assay [3] it was -6%. The result in assay [5], in assay [6], in assay [7] and in assay [8] was inactive.
Consider `O=C(Cc1cnc[nH]1)Nc1cccc(-c2cccc(-c3nc4ccc(C(F)(F)F)cc4[nH]3)c2)c1`, for which the growth inhibition was 101% (active) in assay [1] and 102% (active) in assay [4]. Moreover, the inhibition in assay [2] is 35%; in assay [3], -3%. The outcome in assay [5], in assay [6], in assay [7] and in assay [8] was inactive.
As for `O=C(N[C@H]1CCN(CCc2ccc(O[C@H]3CCNC3)cc2)C1)c1ccc(Cl)c(Cl)c1`, the figures for the growth inhibition in assay [1] and in assay [4] were 5% and 96% (active), respectively. Also, the figures for the inhibition in assay [2] and in assay [3] were 18% and -3%, respectively. In addition, the result in assay [5], in assay [6], in assay [7] and in assay [8] was inactive.
For `CC(C)(C)C(C)(C)Cc1ccc(O)c(CN2CCN(c3ccccc3)CC2)c1`, the results for the growth inhibition in assay [1] and in assay [4] were 98% (active) and 99% (active), respectively. The inhibition in assay [2] is 6%; in assay [3], 0%. For the same molecule, the result in assay [5], in assay [6], in assay [7] and in assay [8] was inactive.
With `COc1cc(NC(=O)N2CCOC(CCN3CCC4(CCc5ccccc54)CC3)(c3ccc(Cl)c(Cl)c3)C2)cc(OC)c1OC` (stereo not given), the figures for the growth inhibition in assay [1] and in assay [4] were 67% (active) and 94% (active), respectively. For the same molecule, the inhibition in assay [2] was 17%; in assay [3], -4%. Further, the outcome in assay [5], in assay [6], in assay [7] and in assay [8] was inactive.
Regarding `COc1ccc(CNCCc2cccs2)cc1-c1ccc(S(=O)(=O)NCCN2CCCC2)cc1`, the growth inhibition in assay [1] is 30%; in assay [4], 99% (active). In addition, the inhibition in assay [2] was 30%; in assay [3] it was 4%. Further, the result in assay [5], in assay [6], in assay [7] and in assay [8] was inactive.
`CC(=O)Nc1ccc(C#Cc2ccc(-c3c(C)[nH]c(C)c(Cl)c3=O)cc2)cc1`: the growth inhibition was 78% (active) in assay [1] and 90% (active) in assay [4]. For the same molecule, the inhibition in assay [2] was -3%; in assay [3], -7%. For the same molecule, the result in assay [5], in assay [6], in assay [7] and in assay [8] was inactive.
